Active and inactive are the calls of the source. How the source made its calls: active means hit-call score of the fitted dose curve at least 0.9, where 1 is the maximum; inactive means score below 0.9.
What was measured:
[1] = read-out: Transforming growth factor beta 1 (TGFb1), TGFB1 (gene 7040); experiment: BSK_KF3CT_TGFb1: BioMAP Diversity Plus: KF3CT Assay for Transforming growth factor beta 1 (TGFb1) Biomarker Activity (AID 2283072); details: primary human keratinocytes with fibroblasts; actives raise or lower the signal
How it was run: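 Human keratinocyte plus foreskin fibroblast primary co-culture, dosed with chemical for 24 h. TGF-b1 quantified by ELISA. Activity fitted bidirectionally against DMSO negative control as baseline.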

[2] = read-out: C-C motif chemokine 2 (Homo sapiens) (UniProt P13500); experiment: BSK_KF3CT_MCP1: BioMAP Diversity Plus: KF3CT Assay for Monocyte Chemoattractant Protein 1 (MCP1/CCL2) Biomarker Activity (AID 2283073); details: primary human keratinocytes with fibroblasts; actives raise or lower the signal
How it was run: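 Biomarker MCP-1 is measured by ELISA in primary human keratinocytes co-cultured with foreskin fibroblasts, 24 h after chemical treatment; DMSO serves as the negative control and activity baseline.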

[3] = read-out: Matrix Metallopeptidase 9 (MMP9), MMP9 (gene 4318); experiment: BSK_KF3CT_MMP9: BioMAP Diversity Plus: KF3CT Assay for Matrix Metallopeptidase 9 (MMP9) Biomarker Activity (AID 2283074); details: primary human keratinocytes with fibroblasts; actives raise or lower the signal
How it was run: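 Human keratinocyte and foreskin fibroblast co-culture exposed to chemicals for 24 h; MMP9 biomarker measured by ELISA, bidirectional fitting relative to DMSO; cytotoxicity tracked by SRB total protein staining in parallel cultures.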

[4] = read-out: CD40, CD40 (gene 958); experiment: BSK_LPS_CD40: BioMAP Diversity Plus: LPS Assay for CD40 Biomarker Activity (AID 2283076); details: primary human HUVEC with PBMC; actives raise or lower the signal
How it was run: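 Using a multiplexed primary human co-culture (umbilical vein endothelium plus PBMC), CD40 was read by ELISA 24 h after dosing, with cytotoxicity tracked by sulforhodamine B staining of parallel cultures and activity fitted bidirectionally versus DMSO.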

[5] = read-out: E-selectin (Homo sapiens) (UniProt P16581); experiment: BSK_LPS_Eselectin: BioMAP Diversity Plus: LPS Assay for Eselectin Biomarker Activity (AID 2283077); details: primary human HUVEC with PBMC; actives raise or lower the signal
How it was run: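 Dose chemical onto LPS-driven HUVEC/PBMC co-culture; after 24 h, run ELISA for E-selectin; fit up- and down-going responses relative to DMSO control.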

[6] = read-out: Interleukin-8 (IL8), CXCL8 (gene 3576); experiment: BSK_LPS_IL8: BioMAP Diversity Plus: LPS Assay for Interleukin-8 (IL8) Biomarker Activity (AID 2283078); details: primary human HUVEC with PBMC; actives raise or lower the signal
How it was run: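 In this LPS system, chemical-treated human umbilical vein endothelium/PBMC co-cultures were harvested at 24 h for IL-8 ELISA.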

[7] = BSK_LPS_SRB: Viability Assessment in the BioMAP Diversity Plus: LPS Assay (AID 2283079); details: primary human HUVEC with PBMC;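 further: total protein by sulforhodamine B absorbance as a cytotoxicity measure; measured one day after compound addition; fitted in both directions against DMSO so loss or gain of signal counts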
How it was run: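 Cytotoxicity endpoint in human endothelial–PBMC co-culture: 24 h exposure, then SRB (0.1%) staining, 560 nm read.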

[8] = read-out: Interleukin-1 alpha (IL1a), IL1A (gene 3552); experiment: BSK_LPS_IL1a: BioMAP Diversity Plus: LPS Assay for Interleukin-1 alpha (IL1a) Biomarker Activity (AID 2283080); details: primary human HUVEC with PBMC; actives raise or lower the signal
How it was run: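 Primary human HUVEC and PBMC co-culture stimulated with LPS is dosed and harvested at 24 h. Both increases and decreases in ELISA-measured IL-1a are scored relative to DMSO.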

[9] = read-out: Monocyte Chemoattractant Protein-1 (MCP1), CCL2 (gene 6347); experiment: BSK_LPS_MCP1: BioMAP Diversity Plus: LPS Assay for Monocyte Chemoattractant Protein-1 (MCP1) Biomarker Activity (AID 2283081); details: primary human HUVEC with PBMC; actives raise or lower the signal
How it was run: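 Values derive from bidirectional fitting against DMSO of ELISA-measured MCP-1 in a human primary endothelial and mononuclear cell co-culture, 24 h after chemical addition under LPS activation.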

[10] = BSK_LPS_PGE2: BioMAP Diversity Plus: LPS Assay for Prostaglandin E2 (PGE2) Biomarker Activity (AID 2283082); details: primary human HUVEC with PBMC; actives raise or lower the signal
How it was run: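 HUVEC plus PBMC co-culture stimulated with LPS; secreted PGE2 quantified by ELISA 24 h after chemical dosing. Activity fitted bidirectionally against DMSO as negative control and baseline; parallel SRB total-protein staining served as cytotoxicity check.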

[11] = read-out: Macrophage colony-stimulating factor (MCSF), CSF1 (gene 1435); experiment: BSK_LPS_MCSF: BioMAP Diversity Plus: LPS Assay for Macrophage colony-stimulating factor (MCSF) Biomarker Activity (AID 2283083); details: primary human HUVEC with PBMC; actives raise or lower the signal
How it was run: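 Bidirectional fit versus DMSO of ELISA-measured M-CSF in co-cultured human umbilical vein endothelial cells and PBMC, sampled 24 h after dosing.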

[12] = read-out: Tissue Factor, F3 (gene 2152); experiment: BSK_LPS_TissueFactor: BioMAP Diversity Plus: LPS Assay for Tissue Factor Biomarker Activity (AID 2283084); details: primary human HUVEC with PBMC; actives raise or lower the signal
How it was run: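 Read-out: CD142 ELISA, 24 h. System: LPS-driven human endothelial/PBMC co-culture. Analysis: up- or down-signal fitted against DMSO.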

[13] = read-out: Vascular cell adhesion molecule 1 (VCAM1), VCAM1 (gene 7412); experiment: BSK_LPS_VCAM1: BioMAP Diversity Plus: LPS Assay for Vascular cell adhesion molecule 1 (VCAM1) Biomarker Activity (AID 2283086); details: primary human HUVEC with PBMC; actives raise or lower the signal
How it was run: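 Human umbilical vein endothelial cells co-cultured with peripheral blood mononuclear cells under LPS stimulation were exposed to test chemical for 24 h. VCAM-1 levels were then measured by ELISA, with bidirectional curve fitting relative to DMSO as negative control and baseline.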

[14] = read-out: CD38, CD38 (gene 952); experiment: BSK_SAg_CD38: BioMAP Diversity Plus: SAg Assay for CD38 Biomarker Activity (AID 2283087); details: primary human HUVEC with PBMC; actives raise or lower the signal
How it was run: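 Fluorescence ELISA of cell-surface CD38 served as the read-out, with either increase or decrease fitted against DMSO controls. Cells were a human umbilical vein endothelium plus PBMC co-culture under SEB/TSST-1 stimulation, measured 24 h after dosing.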

[15] = read-out: CD40, CD40 (gene 958); experiment: BSK_SAg_CD40: BioMAP Diversity Plus: SAg Assay for CD40 Biomarker Activity (AID 2283088); details: primary human HUVEC with PBMC; actives raise or lower the signal
How it was run: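 Endpoint derived by fitting increases or decreases versus DMSO controls. CD40 is detected by fluorescence ELISA in a human vascular co-culture of endothelium and PBMC at 24 h.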

[16] = read-out: CD69, CD69 (gene 969); experiment: BSK_SAg_CD69: BioMAP Diversity Plus: SAg Assay for CD69 Biomarker Activity (AID 2283089); details: primary human HUVEC with PBMC; actives raise or lower the signal
How it was run: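 Endothelial/PBMC co-culture; chemical added; 24 h incubation; CD69 ELISA with fluorescence detection; bidirectional fit vs DMSO.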

[17] = read-out: Monocyte Chemoattractant Protein-1 (MCP1), CCL2 (gene 6347); experiment: BSK_SAg_MCP1: BioMAP Diversity Plus: SAg Assay for Monocyte Chemoattractant Protein-1 (MCP1) Biomarker Activity (AID 2283090); details: primary human HUVEC with PBMC; actives raise or lower the signal
How it was run: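 MCP-1 levels in the endothelial–PBMC SAg co-culture were quantified by ELISA at 24 h post-dosing; both increases and decreases versus DMSO scored. Cytotoxicity monitored by SRB total protein in parallel cultures.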

[18] = read-out: E-selectin (Homo sapiens) (UniProt P16581); experiment: BSK_SAg_Eselectin: BioMAP Diversity Plus: SAg Assay for Eselectin Biomarker Activity (AID 2283091); details: primary human HUVEC with PBMC; actives raise or lower the signal
How it was run: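 Endpoint values derive from bidirectional fitting relative to DMSO, using ELISA-measured E-selectin in a human vascular co-culture (umbilical vein endothelium plus PBMC) sampled 24 h after dosing.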

[19] = read-out: urokinase plasminogen activator (uPA), PLAU (gene 5328); experiment: BSK_KF3CT_uPA: BioMAP Diversity Plus: KF3CT Assay for urokinase plasminogen activator (uPA) Biomarker Activity (AID 2283075); details: primary human keratinocytes with fibroblasts; actives raise or lower the signal
How it was run: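 Primary human keratinocyte/foreskin fibroblast co-culture exposed to chemical; uPA measured by ELISA at 24 h. Bidirectional fit versus DMSO, with parallel SRB total-protein staining for cytotoxicity.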

[20] = read-out: Tumor necrosis factor (Homo sapiens) (UniProt P01375); experiment: BSK_LPS_TNFa: BioMAP Diversity Plus: LPS Assay for Tumour Necrosis Factor alpha (TNFa) Biomarker Activity (AID 2283085); details: primary human HUVEC with PBMC; actives raise or lower the signal
How it was run: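 Human umbilical vein endothelial cells co-cultured with PBMC were exposed to test chemical and TNFa measured by ELISA 24 h after dosing. Bidirectional curve fitting was done relative to DMSO as negative control and baseline.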

Measured: outcome

Chain of E-selectin (Homo sapiens) (P16581 whole entry, looked up): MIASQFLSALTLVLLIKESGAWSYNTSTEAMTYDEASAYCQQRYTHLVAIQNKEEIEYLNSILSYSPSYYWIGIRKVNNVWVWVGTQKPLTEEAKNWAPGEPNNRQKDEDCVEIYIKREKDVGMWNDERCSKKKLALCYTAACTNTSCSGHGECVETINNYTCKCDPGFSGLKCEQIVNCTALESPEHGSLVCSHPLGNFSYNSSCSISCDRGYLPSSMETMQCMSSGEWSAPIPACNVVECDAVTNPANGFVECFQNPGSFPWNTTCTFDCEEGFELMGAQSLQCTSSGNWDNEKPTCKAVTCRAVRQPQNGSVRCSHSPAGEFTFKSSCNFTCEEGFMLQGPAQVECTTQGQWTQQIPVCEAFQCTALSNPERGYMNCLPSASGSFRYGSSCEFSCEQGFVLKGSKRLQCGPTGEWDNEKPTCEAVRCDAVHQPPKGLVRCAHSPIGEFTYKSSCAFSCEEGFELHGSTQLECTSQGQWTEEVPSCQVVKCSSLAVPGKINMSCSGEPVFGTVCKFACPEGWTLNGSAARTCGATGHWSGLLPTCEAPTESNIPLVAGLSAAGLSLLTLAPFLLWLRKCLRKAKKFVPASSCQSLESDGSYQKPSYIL
Chain of Tumor necrosis factor (Homo sapiens) (P01375 whole entry, looked up): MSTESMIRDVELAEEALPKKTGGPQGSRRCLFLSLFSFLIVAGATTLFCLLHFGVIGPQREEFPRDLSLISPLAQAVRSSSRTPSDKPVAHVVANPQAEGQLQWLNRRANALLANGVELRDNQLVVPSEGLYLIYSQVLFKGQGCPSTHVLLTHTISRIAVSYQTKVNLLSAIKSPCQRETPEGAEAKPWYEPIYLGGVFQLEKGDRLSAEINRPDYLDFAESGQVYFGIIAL

O=C(OCCCCCOC(=O)c1ccccc1)c1ccccc1
not listed: [19] | [20]
inactive: all other assays above

CCOC(=O)CCC(=O)OCC
not listed: [9] | [17]
inactive: all other assays above

Cc1ccc(N(C)C)cc1
not listed: [9] | [11] | [20]
inactive: all other assays above

C[Si]1(C)O[Si](C)(C)O[Si](C)(C)O[Si](C)(C)O1
not listed: [9] | [17] | [20]
inactive: all other assays above

From PubChem BioAssay (EPA / NIEHS)
